Among all 1,500 compounds or so, about 140 (9.3%) were called active. The rule behind the calls is not given here. Many of the other results were omitted from the sample, so actives are more common in it than they were.
Assay: AlphaScreen signal interference with preloaded methylated product, dose response, artefact control for NSD2 inhibitor project, biochemical, cherry-picked samples (AID 1053174);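 note: actives lower the AlphaScreen signal from the preloaded product and count as artifacts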

SMILES | AbsAC35
CC[n+]1c(-c2ccccc2)c2cc(N)ccc2c2ccc(N)cc21 | 21.9 µM (active)
OCC[n+]1c2ccccc2nc2ccc(N3CCOCC3)cc21 | 15.8 µM (active)
CN(c1ccc(O)cc1)c1ccc([N+](=O)[O-])c2nonc12 | 15.7 µM (active)
CN(C)c1ccc(CN2CC=C(c3ccc(F)cc3)CC2)cc1 | 15.5 µM (active)
N/C(=N\N=C/c1ccc(-c2ccc(O)c(C(=O)O)c2)o1)N[N+](=O)[O-] | 19.7 µM (active)
CCN(CC)c1ccc(CN2CC=C(c3ccc(F)cc3)CC2)cc1 | 15.3 µM (active)
CCCCN1C(=O)/C(=C/C=C/c2ccco2)C(=O)NC1=S | 10.6 µM (active)
CCCCCCCSc1cc(OC)c(CCNC)cc1OC | 14.6 µM (active)
CN(C)c1ccc(/C=C/c2cc[n+](C)c3ccccc23)cc1 | 10.6 µM (active)
